# Source: PubChem BioAssay AID1851 (National Center for Advancing Translational Sciences (NCATS), 2009)
# “And” between values parts separate entries of the source, which are not always exact repeats. Identical values can stand only once. Screen size: about 16,000 compounds; about 5,700 (36%) were called active. About 24% were inconclusive and are not listed. This is one part of the list. Values without a mark were called inactive. The call rests on the fitted dose curve; in most records, active means well fitted curve in the direction sought with a large enough effect; inconclusive means small, poorly fitted or top-dose-only effect, or effect the other way; inactive means no such curve, though single readings can be large or run the other way. Peptide text beside a SMILES is read from it.
# Target: Cytochrome P450 1A2 (Homo sapiens) (UniProt P05177)
# Sequence (P05177 whole entry, looked up): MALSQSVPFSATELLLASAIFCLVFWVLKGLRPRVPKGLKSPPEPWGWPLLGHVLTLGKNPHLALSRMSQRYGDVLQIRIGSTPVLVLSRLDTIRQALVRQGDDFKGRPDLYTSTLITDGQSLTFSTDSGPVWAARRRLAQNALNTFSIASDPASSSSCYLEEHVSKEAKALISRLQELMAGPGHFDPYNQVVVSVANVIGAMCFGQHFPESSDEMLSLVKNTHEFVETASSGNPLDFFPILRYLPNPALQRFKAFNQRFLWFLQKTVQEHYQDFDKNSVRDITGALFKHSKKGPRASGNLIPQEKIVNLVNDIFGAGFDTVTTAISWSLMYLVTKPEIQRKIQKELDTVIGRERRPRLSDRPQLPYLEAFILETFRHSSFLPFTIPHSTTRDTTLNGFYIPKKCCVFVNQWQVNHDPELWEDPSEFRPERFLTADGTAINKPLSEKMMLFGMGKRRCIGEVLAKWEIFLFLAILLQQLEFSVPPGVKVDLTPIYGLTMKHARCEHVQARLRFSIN
# Assay: Cytochrome panel assay with activity outcomes
# Conditions: recombinant CYP, pro-luciferin dealkylation, luminescence, p450-cyp1a2; series mostly up to 57.1 µM; activity, negative = inhibition: at the top concentration
# On the % scale 0 is the no-effect control and ±100 the full control effect.
Structure (SMILES),AC50,"activity, negative = inhibition"
Nc1nc2ncc(CNc3ccc(C(=O)N[C@@H](CCC(=O)O)C(=O)O)cc3)nc2c(=O)[nH]1,–,-5.34% [at 25.6 µM]
COc1ccc(NC(=O)C2CC(=O)NC3=C2C(=O)CC(C)(C)C3)cc1 (stereo not drawn),–,-2.7%
COc1cc2nc3c(c([Si](C)(C)C(C)(C)C)c2cc1OC)Cn1c-3cccc1=O,5.01 µM (active),–
CCCCOC1(c2ccccc2)OC(=O)c2ccccc21 (stereo not drawn),–,-28.7%
Cc1ccccc1-c1cncnc1NCc1ccccc1,12.6 µM (active),–
COC(=O)[C@@H]1CC[C@H](C)[C@@H](c2ccc(C)cc2)N1C(=O)c1ccc(/C=N\O[C@@H](C)c2cn([C@H](CO)Cc3ccccc3)nn2)cc1,–,-8.03% [at 11.4 µM] and -18.7% [at 11.4 µM]
CN(C)S(=O)(=O)Oc1ccsc1C(=O)Nc1cccc(Cl)c1,1.41 µM (active),–
Cc1ccccc1Oc1ncnc2sccc12,12.6 µM (active),–
COc1ccc(Cn2nnnc2C(c2ccccc2Cl)N2CCC(C(N)=O)CC2)cc1 (stereo not drawn),–,-13.2%
COCCn1c(=O)c(-c2cccc(C#N)c2)nc2cnc(Oc3ccccc3)nc21,15.8 µM (active),–
COc1ccc(-n2c(=O)cnc3cnc(N(C)C)nc32)cc1,5.01 µM (active),–
CC(C)(C)Nc1nc(N2CCCC2)nc(N2CCCC2)n1,0.631 µM (active),–
Cc1nc(N2CCOCC2)nc(N2CCN(c3ccccc3)CC2)c1[N+](=O)[O-],7.08 µM (active),–
O=c1c(-c2cccc(Cl)c2)nc2cncnc2n1Cc1ccccc1,1 µM (active),–
COc1ccc(Nc2nc(N)nc(CSc3n[nH]c(-c4ccccc4)n3)n2)cc1,15.8 µM (active),–
COc1ccccc1CCn1c(=O)c(-c2ccc(Cl)cc2)nc2cncnc21,0.631 µM (active),–
CCCCN1C(=O)C(NC(=O)c2cccnc2)(C(F)(F)F)C2=C1CC(C)(C)CC2=O (stereo not drawn),–,3.24%
C#C[C@@]1(OC(C)=O)CC[C@@H]2[C@@H]3CCC4=C[C@@H](OC(C)=O)CC[C@H]4[C@H]3CC[C@]21C,–,-7.62% [at 25.6 µM]
CCOc1nnc(C)c2c(C)n(-c3ccc(Cl)cc3)nc12,10 µM (active),–
CC(C)CO/N=C1/[C@H]2O[C@@H]2[C@@H](O)[C@H]2[C@H]1CCn1c(=O)n(C)c(=O)n12,–,8.17% [at 11.4 µM]
COc1ccccc1-c1nc(N2CCN(C)CC2)c2ccccc2n1,12.6 µM (active),–
CCN(CC)S(=O)(=O)c1ccc(OC)c(NC(=O)c2cc([N+](=O)[O-])ccc2Cl)c1,–,-1.84%
Cc1cc(NC(=O)COc2ccc(Cl)cc2Cl)n(-c2ccccc2)n1,1.78 µM (active),–
COCc1nc2c([nH]1)c(=O)n(C)c(=O)n2CC(C)C,12.6 µM (active),–
Cc1ccnc(NCn2nnc3ccccc32)c1,28.2 µM (active),–

Structure (SMILES),AC50,"activity, negative = inhibition"
COc1ccc(-n2c(-c3cnccn3)n[nH]c2=S)cc1,–,1.32%
COCCn1c(=O)c(-c2cc(F)cc(F)c2)nc2cnc(Oc3cccc(Cl)c3)nc21,5.01 µM (active),–
CC[N+](C)(CC)CCN1C(=O)c2ccccc2S1(=O)=O,–,-12.1% [at 11.4 µM]
CCNC(=S)N1CC(C)OC(C)C1 (stereo not drawn),inactive,–
CCCCC(=O)Nc1sc2c(c1C(=O)OCC)CCC(C=O)=C2Cl,2.51 µM (active),–
CN(C)Cc1ccccc1-c1cc(-n2ccnc2)ncn1,5.01 µM (active),–
NC1=C2NC=N[C@@H]2N(C/C=C\c2ccccc2)C=N1,–,-12.4% [at 2.29 µM]
CC1CN(C(=O)c2cc3c(s2)CCC3)CC(C)O1 (stereo not drawn),12.6 µM (active),–
COC(=O)N1CCC2(CCCN(c3ccc(-c4ccccc4)cc3)C2)CC1,20 µM (active),–
Cc1ccc(CNC(=O)CCNS(=O)(=O)c2ccc3c(c2)c(=O)n(C)c(=O)n3C)cc1,–,15.7%
O=C(Nc1cccc2[nH]ncc12)c1ccc(F)cc1,7.08 µM (active),–
CCOC(=O)C(CC)(CC)C(=O)/C=C/c1ccc(Br)cc1,2.51 µM (active),–
Cc1c(OCC(F)(F)F)ccnc1CSc1nc2ccccc2[nH]1,3.55 µM (active),–
Cc1ccc(S(=O)(=O)NC(=O)NN2C[C@H]3CCC[C@@H]3C2)cc1,–,-0.685% [at 25.6 µM]
Cc1ccc2nc(/C(C#N)=C\c3ccc(OC(=O)c4cccs4)cc3)[nH]c2c1,2.51 µM (active),–
COc1ccc(COC(=O)N/N=C2/C[C@@H](O)[C@@H](O)[C@@H]3[C@@H]4C(=O)N(C(C)(C)C)C(=O)[C@H]4CC[C@@H]23)cc1,–,-55.1% [at 11.4 µM]
O=c1c(-c2ccc(Cl)cc2)nc2cnc(N3CCNCC3)nc2n1Cc1cccs1,12.6 µM (active),–
O=C(Nc1cccc(NC(=O)c2ccc(-c3cccc(Br)c3)o2)c1)c1ccco1,3.16 µM (active),–
COc1cc(OC)cc(C(=O)NC(=S)NCCc2ccccc2)c1,1.26 µM (active),–
NCCSC[C@H](N)C(=O)O,–,-0.987% [at 11.4 µM]
CCCC(=O)N1CCN(c2ccc(NC(=O)c3ccc(OCC)c([N+](=O)[O-])c3)cc2)CC1,–,-8.1%
COc1ccccc1N1CCN(CCN(C(=O)C2CCCCC2)c2ccccn2)CC1,–,-4.46%
Cc1ccc(C(=O)O[C@@H](C(=O)O)[C@@H](OC(=O)c2ccc(C)cc2)C(=O)O)cc1 (tested in a mixture with another compound),–,0.639%
Nc1ccc(-c2sc(N)nc2-c2ccccc2)cc1,8.91 µM (active),–
Oc1ccc(-c2nc(-c3ccc(F)cc3)c(-c3ccncc3)[nH]2)cc1,15.8 µM (active),–

Structure (SMILES),AC50,"activity, negative = inhibition"
O=C(CNC(=O)c1ccco1)OCc1c(F)cccc1Cl,25.1 µM (active),–
CCC(=O)Nc1ccc(C(=O)NNC(=O)c2cccs2)cc1,–,13.6%
CS(=O)(=O)N1CCC[C@@]2(CCN(c3ccncc3)C2)C1,inactive,–
CC(=O)OC[C@@H]1O[C@@H](O/N=C2/C[C@@H](O)[C@@H](O)[C@@H]3[C@@H]4C(=O)N([C@@H](C)c5ccccc5)C(=O)[C@H]4CC[C@@H]23)[C@H](OC(C)=O)[C@H](OC(C)=O)[C@@H]1OC(C)=O,–,4.64% [at 11.4 µM]
Cc1noc(C)c1-c1ccc2ncnc(NCc3ccccc3)c2c1,3.16 µM (active),–
CC(C)NC(=O)N1CCC2(CC1)CCN(C(=O)c1csnn1)CC2,–,8.76%
CC(C)CN1CCCC2(CCN(C(=O)c3cnccn3)CC2)C1,–,-9.34%
COc1ccc(-c2cc(C(=O)Nc3cc(OC)c(OC)c(OC)c3)no2)cc1OC,–,-24.1%
COC(=O)CSc1nnc(-c2ccccc2OC)n1-c1ccc(C)cc1,–,-9.92%
Cc1cccc(-c2noc(-c3cc4ccccc4oc3=O)n2)c1,3.16 µM (active),–
CNC(=O)C(=O)NCCc1ccc(Cl)cc1,7.08 µM (active),–
CS(=O)(=O)N1CCC2(CC1)CN(c1ccncc1)C2,–,-0.451%
Nc1ncnc2nc(N3CCN(CCO)CC3)[nH]c12,–,-1.17% [at 2.29 µM]
O=c1c(-c2cccc(F)c2)nc2cncnc2n1C1CC1,1.58 µM (active),–
CN(C)c1ncc2nc(CCc3ccccc3)c(=O)n(Cc3cccs3)c2n1,1.58 µM (active),–
CCCCSc1ccc2nc(-c3ccc(C#N)cc3)cn2c1,2.82 µM (active),–
O=C(CCc1nc(-c2ccccc2)no1)NCCc1ccccc1,2.82 µM (active),–
O=C(NCc1ccccc1)c1cccc(COc2cccc(Cl)c2)c1,17.8 µM (active),–
COc1ccc(-n2c(C)n[nH]c2=O)cc1OC,–,-13.2%
CO[C@@H](C(C)C)[C@@H](C)[C@@H]1OC(=O)C[C@@H]1O,–,-5.03% [at 11.4 µM]
CO[C@H]1COC(=O)[C@@H](C)COC(=O)[C@@H](Cc2ccccc2)NC(=O)C/C=C\[C@H]1C,–,4.52% [at 11.4 µM]
CCc1nnc(NC(=O)c2c(C)nn(-c3ccccc3)c2Cl)s1,7.08 µM (active),–
COc1ccccc1-c1nc(N(C)Cc2ccco2)c2ccccc2n1,0.501 µM (active),–
O=C(O)c1nn(-c2ccc(Cl)cc2)c2c1C(=O)c1ccccc1C2=O,0.251 µM (active),–
COc1ccccc1-c1nc(NC2CC2)c2ccccc2n1,0.316 µM (active),–

Structure (SMILES),AC50,"activity, negative = inhibition"
CCOC(=O)Cn1nc(C)n(-c2ccc(C)cc2)c1=O,–,-15.3%
O=C(N/N=C/c1ccc(F)cc1)c1ccc(Br)cc1,0.794 µM (active),–
Cc1cccc(NC(=O)CSc2nc(-c3ccccc3)c(C#N)c(=O)[nH]2)c1C,–,-3.73%
COc1cc(C(=O)NC(=S)Nc2ccc3oc(=O)ccc3c2)cc(OC)c1OC,–,-0.189%
COc1cccc([C@H](O)Cn2cc(-c3ccc(CON=C(C)C)cc3)nn2)c1,–,-9.27% [at 11.4 µM]
CC(=O)C1=NOC(CNC(=O)c2c(-c3ccccc3Cl)noc2C)C1 (stereo not drawn),inactive,–
O=c1oc2cc(Oc3c([N+](=O)[O-])cc(C(F)(F)F)cc3[N+](=O)[O-])ccc2c2c1CCCC2,3.16 µM (active),–
COc1cccc(-c2cc(=O)c3ccccc3o2)c1N,0.2 µM (active),–
O=S(=O)(c1ccccc1)N1CCC2(CC1)CN(C(c1ccccc1)c1ccccc1)C2,–,2.71%
CCc1ccc(N(C(=O)c2ccoc2C)C(C(=O)NC2CCCC2)c2ccc(OC)cc2)cc1 (stereo not drawn),–,-10.9%
CC(=O)N[C@@H](CC(=O)O)C(=O)N[C@@H](CCC(=O)O)C(=O)O (Ac-Asp-Glu-OH),inactive,–
CN(CCO)Cc1ncccc1O,–,-10% [at 2.29 µM]
Cc1cc(NC(=O)CCCC(=O)OCC(F)(F)C(F)F)cc(C)c1C(=O)O,–,11.5%
COc1ccccc1-c1cc(NCc2ccccc2)ncn1,2.51 µM (active),–
CCC(=O)Nc1cccc(-c2nnc(-c3cccc(NC(=O)CC)c3)o2)c1,–,-3.41%
CCc1ccc(NC(=S)N2CCN(c3cccc(C(F)(F)F)c3)CC2)cc1,–,-15.9%
Cc1ccc(C(=O)NCCCN2CCOCC2)cc1N1CCCC1=O,–,-2.59%
Cc1cnc(CNc2cc(-c3ccccc3Cl)ncn2)cn1,15.8 µM (active),–
Cc1nc2cnc(N3CCNCC3)nc2n(-c2ccccc2)c1=O,10 µM (active),–
COc1ccc(-n2nc3cc(C)c(NC(=S)NC(=O)c4ccccc4C)cc3n2)cc1,–,-17.3%
CN(C)c1ccc(-c2nc(N(C)C)c3ccccc3n2)cc1,0.251 µM (active),–
Cc1ccc(NC(=O)C(=O)NCc2ccc(/C=C(/C#N)C(=O)NCc3cccnc3)o2)cc1,–,-13.3%
COc1cc(-c2[o+]c3cc(O)cc(O)c3cc2O)cc(O)c1O,–,-19.9% [at 2.29 µM]
